Bioassay records deposited in PubChem BioAssay by National Center for Advancing Translational Sciences (NCATS).
TRHR enhancer: allosteric enhancers of human TRH receptor; 0.66% of 360,000 active; enhancement, % at 2 µM; P34981; TRHR cells, fluo-8 calcium fluorescence, EC20 TRH enhancement; in the data active = enhancement above about 30%; note: 0% is about no effect
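Enhancer read-out: after compound pinning and an initial kinetic agonist-mode read, an EC20 of TRH (10 nM final) was injected and fluo-8 calcium signal (Ex 480/Em 530) followed at 1 s/cycle for 100 cycles in TRHR-expressing cells.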
D1 antagonist: blocks dopamine activation of the human D1 receptor; HEK293 TREx D1 cells, calcium flux, dopamine EC80; stronger effect = lower value; activity change, negative = inhibition, % at 10 µM; 3.2% of 360,000 active; in the data active = activity change below about -30%; note: % is set by controls: 0 for no effect and ±100 for the full control effect
Target sequence (P21728 whole entry, looked up): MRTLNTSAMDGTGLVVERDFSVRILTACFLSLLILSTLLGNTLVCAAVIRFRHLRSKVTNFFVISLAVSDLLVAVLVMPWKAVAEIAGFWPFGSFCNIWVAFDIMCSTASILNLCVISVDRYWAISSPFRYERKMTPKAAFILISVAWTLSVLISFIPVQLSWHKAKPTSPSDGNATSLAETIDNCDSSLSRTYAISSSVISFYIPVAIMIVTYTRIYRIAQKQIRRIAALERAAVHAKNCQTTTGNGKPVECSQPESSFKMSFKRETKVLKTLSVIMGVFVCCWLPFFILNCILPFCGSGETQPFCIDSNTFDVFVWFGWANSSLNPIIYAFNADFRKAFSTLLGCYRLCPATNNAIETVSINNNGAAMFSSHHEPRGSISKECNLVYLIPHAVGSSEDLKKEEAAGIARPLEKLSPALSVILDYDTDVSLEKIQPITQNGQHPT
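Antagonism measured as reduced calcium response to an EC80 dopamine addition following 180 s compound pre-read; cells were inducible HEK293 Trex D1 plated overnight at 30 C, read kinetically at 1 cycle/sec.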
TRHR agonist: agonists of human TRH receptor; TRHR cells, calcium flux fluo-8, FDSS agonist mode; activation, % at 2 µM; 0.18% of 360,000 active; AID 493084; note: 0% is about no effect
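Steps: seed TRHR cells overnight; add fluo-8 no-wash Ca dye, RT 30 min–1.5 h; record 10 s baseline; pin-transfer compounds; monitor fluorescence 1 cycle/s for the agonist window. Calcium increases flag candidate agonists.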
D1 agonist: agonists of human D1 dopamine receptor; P21728; HEK293 T-REx D1 cells, calcium flux, agonist mode; activation, % at 2 µM; 1% of 360,000 active; note: 0% is about no effect
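Inducible HEK293 T-REx D1 cells, force-coupled to calcium signalling, were plated at 4000 cells/well with tetracycline and held overnight at 30 C. After no-wash calcium dye loading, compound-evoked calcium rise over 180 s flagged agonists.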
D1 PAM: potentiators of human D1 dopamine receptor; P21728; HEK293 TREx D1 cells, calcium flux, dopamine EC20 potentiation; potentiation, % at 10 µM; 0.036% of 360,000 active; AID 504651; in the data active = potentiation above about 30%; note: 0% is about no effect
The depositor's hits bear a star; . = no result given. The list is not random: actives were taken first. Their share in the collection is about 4.7%. Cut-off read from the data, not from the text of the source, unless noted: active = activation above about 30%; inactive = the rest.

SMILES	TRHR enhancer	D1 antagonist	TRHR agonist	D1 agonist	D1 PAM
O=c1[nH]c(CN2CCN(c3ccccc3)CC2)nc2ccccc12	0.9	5.8	0.5	2.6	-7.0
O=C(COC(=O)c1cccs1)Nc1ccccc1C(F)(F)F	11.2	-32.0*	0.8	31.6*	-4.2
Cc1cc(N2CCOCC2)nc(SCC(=O)c2ccccc2)n1	2.8	4.9	-0.3	0.3	-2.8
COC(=O)c1ccc(CN(c2ccccn2)S(=O)(=O)c2ccccc2)cc1	-1.6	-36.0*	-1.6	5.5	-9.2
O=C(NCCC1=CCCCC1)C1CCN(C(=O)N2CCOc3ccc(Cl)cc32)CC1	-1.0	-9.8	0.5	7.8	-4.2
COc1cccc(NC(=O)Cn2c(=O)n(-c3cccc(OC)c3)c(=O)c3sc4ccccc4c32)c1	-6.7	-17.5	-1.5	5.3	-2.3
COC(=O)c1cccc(NC(=S)NCc2ccc(Cl)cc2)c1	-8.2	-0.4	1.3	35.5*	-5.5
COc1cccc(N2CCN(c3ccc(N4C(=O)CCC4=O)cc3[N+](=O)[O-])CC2)c1	-6.1	-25.0	0.0	17.0	-4.2
O=C(NNC1=NC2(CCCC2)Cc2ccccc21)c1cccnc1	6.9	4.0	0.5	-0.7	-1.1
COC(=O)c1cc(NC(=O)c2cccc(Cl)c2)c(=O)oc1/C=C/Nc1cc(C)cc(C)c1	-2.8	-34.1*	37.7*	102.2*	1.9
Cc1nc(NC(=O)c2ccccc2)sc1C1(C)CC(c2c(Cl)cccc2Cl)=NO1 (centres undefined)	-2.7	-35.5*	0.1	3.3	-7.9
COc1ccc(CCNC(=O)c2c(C)noc2C)cc1	-4.1	-42.9*	1.1	2.8	-2.6
Cc1cc(OCCCn2ccnc2)cc(C)c1Cl	-7.3	-31.5*	-0.2	7.7	-8.9
Cc1csc2nc(COc3ccc(NC(=O)c4ccccc4F)cc3)cc(=O)n12	2.2	5.8	-0.1	2.1	-3.0
N/C(=N\OC(=O)c1cc(Br)ccc1Cl)c1cccnc1	-4.0	-1.9	0.6	1.4	-2.8
Cc1ccc2c(C)c(C(=O)Nc3c(C)n(C)n(-c4ccccc4)c3=O)oc2c1C	3.2	-37.4*	-0.7	0.4	-6.9
COc1ccc(C(=O)NCCOc2cccc(Oc3ccccc3)c2)cc1OC	-3.1	-43.7*	1.8	14.5	-5.1
O=C(CN1Cc2ccccc2C1=O)Nc1cc(F)ccc1F	-8.8	-6.1	0.1	-1.6	-1.2
Cc1cc2ccccc2n1CCNCc1c(C(=O)N2CCOCC2)nc2ccccn12	2.4	0.9	0.1	4.8	-0.8
COc1cc(C)c(C(C)C)cc1S(=O)(=O)N1CCN(C)CC1	-6.0	-45.7*	0.2	1.0	-9.0
COCCN(Cc1ccccc1)C(=S)Nc1ccc(Cl)cc1	-8.3	-36.2*	0.1	4.3	-10.4
O=C(NNC(=O)C1CCCCC1)c1ccncc1	9.8	16.7	-0.3	3.5	.
O=C1c2cccc3c(O)ccc(c23)C(=O)N1c1ccc(Cl)cc1	12.4	7.7	-0.5	470.1*	18.6
COCCCN1C(=O)c2ccc(C(=O)OCC(=O)NCc3cccc(OC)c3)cc2C1=O	4.4	8.0	-0.5	0.9	3.3
Cc1cc(OCC(=O)Nc2ccc(S(=O)(=O)N3CCN(C)CC3)cc2)ccc1Br	-2.5	-71.8*	0.9	32.7*	-1.0
SMILES	TRHR enhancer	D1 antagonist	TRHR agonist	D1 agonist	D1 PAM
O=S(=O)(c1ccccc1)N1CCC(c2ccncc2)CC1	-3.3	9.2	0.3	4.4	0.1
CCCCSc1nc2c(c(C(F)(F)F)c1C#N)CCC2	0.3	13.1	0.2	-0.6	-3.6
CS(=O)(=O)N(Cc1ccccc1)c1ccc(C(=O)Nc2ccc(Cl)cc2)cc1	-3.0	7.4	2.3	7.4	-2.0
O=C(CS(=O)(=O)c1cccc2nsnc12)N1CCN(c2ccc(F)cc2)CC1	-1.6	-9.7	0.4	2.6	-5.0
COc1cc(C)nc(N(C)C(C)=O)n1	0.3	-34.0*	1.1	3.1	4.3
Cc1ccc(-c2cn3nc(-c4ccccc4)c(-c4ccccc4)nc3n2)cc1	2.7	-0.2	4.1	43.2*	5.0
O=C(Nc1cccc(Cl)c1)Nc1cccc(Cl)c1	-2.2	-49.4*	1.9	18.9	-22.1
